Compounds without any hit were thinned out: in the full panel of roughly 83,000, 20% have a hit.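 Compound tested at a single concentration for 48 hours in 96-well plates; a percent growth value below 10 was scored as active.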 Active and inactive are the calls of the source.
Experiments:
Assay in all cases: NCI-60 one-dose screen, 48 h (100 = growth as untreated, 0 = no growth, -100 = all killed)
Settings in all cases: 10 µM unless noted
[1] = test system: NCI-H322M lung
[2] = test system: HOP-62 NSCLC
[3] = test system: NCI-H460 lung
[4] = test system: HOP-92 NSCLC
[5] = test system: NCI-H522 lung
[6] = test system: A549/ATCC NSCLC
[7] = test system: 786-0 renal
[8] = test system: COLO 205 colon
[9] = test system: DU-145 prostate
[10] = test system: K-562 leukemia
[11] = test system: MALME-3M melanoma
[12] = test system: MDA-MB-231 breast
[13] = test system: RXF 393 renal
[14] = test system: SF-268 CNS
[15] = test system: SF-295 CNS
[16] = test system: SF-539 CNS
[17] = test system: UACC-257 melanoma
[18] = test system: M14 melanoma
[19] = test system: HCT-15 colon
[20] = test system: NCI-H226 lung

Row | SMILES | growth [1] | growth [2] | growth [3] | growth [4] | growth [5] | growth [6] | growth [7] | growth [8] | growth [9] | growth [10] | growth [11] | growth [12] | growth [13] | growth [14] | growth [15] | growth [16] | growth [17] | growth [18] | growth [19] | growth [20]
1 | O=C(N/N=C/c1ccc([N+](=O)[O-])s1)c1[nH]c2ccc(Br)cc2c1-c1ccccc1 | 54.9% (inactive) | 27.2% (inactive) | -26.1% (active) | -7.35% (active) | -44.5% (active) | 14.5% (inactive) | 9.9% (active) | -55.5% (active) | 20.4% (inactive) | 5.34% (active) | 14.8% (inactive) | -24.1% (active) | 39.3% (inactive) | 36.4% (inactive) | 23.8% (inactive) | -21.2% (active) | 58% (inactive) | -34.5% (active) | 4.77% (active) | 
2 | Cc1cc(C(NC(=O)CCCCCNc2cccc3c2C(=O)N(C2CCC(=O)NC2=O)C3=O)c2cccnc2)c(O)c2ncccc12 (centres undefined) | 3.62% (active) |  | 13.6% (inactive) | -3.51% (active) | 23.4% (inactive) | 28% (inactive) | 9.13% (active) | 2.37% (active) | 34.8% (inactive) | 17.8% (inactive) | -14.3% (active) | -11.5% (active) | 17.2% (inactive) | 23.6% (inactive) | 6.66% (active) | 21.5% (inactive) | 26.2% (inactive) | -5.27% (active) | 19% (inactive) | 14.2% (inactive)
3 | O=C(c1ccc(O)cc1)C1[C@H](c2ccc(Cl)cc2)[C@@H](c2ccccc2)NC12C(=O)Nc1ccc(Cl)cc12 (some centres undefined) | 61.2% (inactive) |  | 20.6% (inactive) | 35.2% (inactive) | 71.7% (inactive) | 33.5% (inactive) | 52.3% (inactive) | 61% (inactive) | 52.4% (inactive) | 28.1% (inactive) | 74.5% (inactive) | 48.6% (inactive) | 27.7% (inactive) | 37.7% (inactive) | 41.1% (inactive) | 66.4% (inactive) | 62.9% (inactive) | 47.7% (inactive) | 28.9% (inactive) | 42.3% (inactive)
4 | COc1ccccc1C(=O)CSc1nc(Nc2ccc(S(N)(=O)=O)cc2)c2ccccc2n1 | 82.6% (inactive) | 86.7% (inactive) | 85.1% (inactive) |  | 90.5% (inactive) | 98.5% (inactive) | 91% (inactive) |  | 96.9% (inactive) | 85.7% (inactive) | 90.2% (inactive) | 77.3% (inactive) | 97.1% (inactive) | 89.9% (inactive) | 97.6% (inactive) | 81.2% (inactive) | 111% (inactive) | 94.1% (inactive) | 92.4% (inactive) | 94.9% (inactive)
5 | CC(=O)Oc1ccccc1C(=O)Nc1cc(C(C)C)ccc1C | 11.7% (inactive) |  | 9.6% (active) | -19.5% (active) | 4.56% (active) | 13.1% (inactive) | 25.6% (inactive) | 92.7% (inactive) | 23.1% (inactive) | 7.45% (active) | -6.69% (active) | 7.22% (active) | -2.41% (active) | 19.8% (inactive) | 11.3% (inactive) | 15.6% (inactive) | -9.44% (active) | 33.2% (inactive) | 14% (inactive) | 9.84% (active)
6 | Cn1c(SCC(=O)Nc2ccc(-c3nc4ccc([N+](=O)[O-])cc4[nH]3)cc2)nc2ccccc2c1=O | 68.6% (inactive) |  | 82.3% (inactive) | 59.5% (inactive) | 74.1% (inactive) | 89.5% (inactive) | 81.5% (inactive) | 98.4% (inactive) | 90.6% (inactive) | 93.6% (inactive) | 87.3% (inactive) | 78.5% (inactive) | 73.1% (inactive) | 83.3% (inactive) | 77.1% (inactive) | 78.1% (inactive) | 87.3% (inactive) | 96.3% (inactive) | 78.2% (inactive) | 37.9% (inactive)
7 | CCOC(=O)c1c(Nc2ccccc2)nn2c(N)c(C#N)c(-c3ccc(OC)cc3)nc12 | 95.5% (inactive) |  | 61.5% (inactive) | 47% (inactive) | 83.3% (inactive) | 69% (inactive) | 32.8% (inactive) |  | 66.3% (inactive) |  | 61.1% (inactive) | 78.1% (inactive) | 46% (inactive) | 61.9% (inactive) | 42.8% (inactive) | 52.1% (inactive) | 95.4% (inactive) | 78.6% (inactive) | 84.6% (inactive) | 42.3% (inactive)
8 | Cc1ccc(-c2nc(C(Cl)Cl)nc3cc(-c4ccccc4)nn23)cc1 | -36.8% (active) |  | -73.5% (active) | -3.62% (active) | 1.72% (active) | -56.3% (active) | 62.4% (inactive) |  | -26.3% (active) | 14.3% (inactive) | 3.13% (active) | 12.9% (inactive) | -63.8% (active) | 23.9% (inactive) | 10.3% (inactive) | 34.4% (inactive) | 28.9% (inactive) | -11.1% (active) | 5.49% (active) | 76.4% (inactive)
9 | Oc1c(Cl)cc(Cl)c2ccc(CN3CCCCC3)nc12 | 37.9% (inactive) |  | 22.2% (inactive) | 48.6% (inactive) | 34% (inactive) | 44.7% (inactive) | 36.1% (inactive) |  | 44% (inactive) | 21.9% (inactive) | 31.4% (inactive) | 40.4% (inactive) | 78.2% (inactive) | 41.9% (inactive) | 26.5% (inactive) | 29.1% (inactive) | 43.1% (inactive) | 8.72% (active) | 26.7% (inactive) | 48.6% (inactive)
10 | COc1cc(OC)c(C2C(Cl)C(=O)N2Nc2ncnc3ccccc23)cc1OC (centres undefined) | 92.3% (inactive) |  | 107% (inactive) | 102% (inactive) | 94.2% (inactive) | 105% (inactive) | 98.6% (inactive) | 125% (inactive) | 109% (inactive) | 100% (inactive) | 93.2% (inactive) | 87.3% (inactive) | 112% (inactive) | 99.2% (inactive) | 102% (inactive) | 104% (inactive) | 111% (inactive) | 88.6% (inactive) | 101% (inactive) | 90.3% (inactive)
11 | N[C@@H](Cc1cn(-c2c3ccccc3nc3ccccc23)nn1)C(=O)O | 98.3% (inactive) |  | 111% (inactive) | 108% (inactive) | 105% (inactive) | 102% (inactive) | 105% (inactive) | 109% (inactive) | 105% (inactive) | 88% (inactive) | 103% (inactive) | 97.4% (inactive) | 114% (inactive) | 101% (inactive) | 105% (inactive) | 90.8% (inactive) | 106% (inactive) | 107% (inactive) | 85.4% (inactive) | 103% (inactive)
12 | CS(=O)(=O)c1ccc(-c2nc3ccccn3c2/C=N/Nc2nc(-c3ccc(Br)cc3)cs2)cc1 | 111% (inactive) |  | 104% (inactive) |  | 99.8% (inactive) | 109% (inactive) | 84.8% (inactive) | 116% (inactive) | 109% (inactive) | 86.1% (inactive) | 128% (inactive) | 105% (inactive) | 99.7% (inactive) | 108% (inactive) | 102% (inactive) | 105% (inactive) | 122% (inactive) | 112% (inactive) | 92.6% (inactive) | 108% (inactive)
13 | C#Cc1nc(C2=C(C)/C(=N/OCc3ccccc3)CC2)cs1 | 92.6% (inactive) |  | 39.6% (inactive) | -79.2% (active) | -56.9% (active) | 84.5% (inactive) | -95.7% (active) | 83.5% (inactive) | 88.5% (inactive) | 75.5% (inactive) | -44% (active) | -39.2% (active) | 33.6% (inactive) | 0.651% (active) | -84% (active) | -86.5% (active) | 84.4% (inactive) | 75.4% (inactive) | 53.4% (inactive) | 48.4% (inactive)
14 | O=[N+]([O-])c1ccc(O)c2ncccc12 | 39.1% (inactive) |  | 10.3% (inactive) | 40.1% (inactive) | 21.2% (inactive) | 27% (inactive) | 42.4% (inactive) | 46.5% (inactive) | 43.3% (inactive) | 12.6% (inactive) | 38% (inactive) | 31.9% (inactive) | 41.6% (inactive) | 37.2% (inactive) | 23.1% (inactive) | 23.2% (inactive) | 16.5% (inactive) | 31.9% (inactive) | 21.3% (inactive) | 48.7% (inactive)
15 | CN(C)CCCOc1c2ccccc2nc2c1oc1ccc(Cl)cc12 | -9.94% (active) |  | 4.37% (active) | 3.66% (active) | -57.1% (active) | -2.75% (active) | 7.33% (active) | -24.5% (active) | -1.68% (active) | -14.3% (active) | -8.62% (active) | 7.86% (active) | -74.1% (active) | 14.6% (inactive) | 5.01% (active) | 6.92% (active) | 20% (inactive) | -87.3% (active) | -21.4% (active) | -6.99% (active)

Reference: PubChem BioAssay (NCI)
